From PubChem BioAssay (EPA / NIEHS)
Active and inactive are the calls of the source. Rule for the calls: active = hit-call score of the fitted dose curve at least 0.9, where 1 is the maximum; inactive = score below 0.9.

These molecules were tested on Forkhead box O3 (FOXO3), FOXO3 (gene 2309) (assay: LTEA_HepaRG_FOXO3: Life Technologies and Expression Analysis (LTEA) Assay for Forkhead box O3 (FOXO3) using HepaRG (AID 2283459)). Details: mRNA level, 48 h; actives raise or lower the signal.
Procedure: LTEA_HepaRG is a cell based, multiplexed-readout assay that uses HepaRG, a human liver cell line, with measurements taken at 48 hours after chemical dosing on a 96-well plate.LTEA_HepaRG_FOXO3 is one of 102 assay component(s) measured in the LTEA HepaRG cell culture assay. It is a marker of Cell proliferation, survival, death.Data from the assay component LTEA_HepaRG_FOXO3 was analyzed into 1 endpoint. This assay endpoint, LTEA_HepaRG_FOXO3, was analyzed with bidirectional fitting relative to DMSO as the negative control and baseline of activity. Using a type of inducible reporter, measures of mRNA induction for gain or loss-of-signal activity can be used to understand regulation of transcription factor activity. To generalize the intended target to other relatable targets, this assay endpoint is annotated to the dna binding intended target family, where the subfamily is forkhead box protein.
A total of 1060 chemcials from the ToxCast library were tested in eight-point concentration-response experiments. Cell culture and cytotoxicity assays were conducted at Thermo Fisher Scientific's Custom Services facility (Madison, WI). A single lot of human HepaRG cells (Thermo Fisher Scientific, Frederick, MD) was used for the cell culture experiments. 96-well format collagen type I coated plates of human HepaRG cells were prepared using established methods. Briefly, cryopreserved HepaRG cells were thawed, plated at a density of approximately 100,000 cells/well in HepaRG Thaw, Plate, and General Purpose media (HPRG770, Thermo Fisher Scientific), and incubated for 48 hours. 0.5% DMSO was selected as vehicle control to balance the requisite need of DMSO in HepaRG cultures to maintain differentiation (for example, baseline metabolism, proportions of hepatocytes vs. cholangiocytes), while enabling further hepatic receptor pathway activation (for example, PXR and CAR) in response to chemical exposure. 48 hours after plating, the culture medium was replaced with HepaRG Serum-Free Incudtion Media. Cells were exposed to each test chemical in duplicate and maintained in CO2 incubators for another 48 hours. Chemical plates were thawed to room temperature and 200x concentrations of treatment groups were prepared. 8-point conentration-reponse curves were made with the highest exposure at 100 uM, followed by half-log dilutions, all in 0.5% DMSO. Each test plate contained variouse controls, induction positive controls (1mM phenobarbital), cytotoxicity positive controls ([…] aflatoxin B1), vehicle controls (0.5% DMSO), and total lysis controls (0.5% DMSO). Cell morphology images were taken using an Essen IncuCyte FLR automated microscope, with six 96-well plates imaged in about 24 minutes. Images were captured and exported and JPEG files. Spent culture media was transfered to black-well plates for the LDH assay, and remaining media was sorted at -80 C for later use. Cells were treated with RLT buffer and frozen until shipped for gene expression analysis. Total RNA was isolated from the cell suspension in 75 uL of Buffer RLT (Qiagen, Germantown, MD 20874) by Quintiles/Expression Analysis (Durham, NC) using a custom isolation procedure. Total RNA from each plate well was transferred to a preamplification plate. Fluidigm's 96.96 Dynamic ArrayTM (Fluidigm, Amsterdam, the Netherlands) technology was used for gene expression analyses by quantitative reverse transcription polymerase chain reaction (qRT-PCR, performed by Quintiles/Expression Analysis, Durham, NC)89. Standard TaqManTM Assays (Applied Biosystems/ThermoFisher Scientific, Foster City, CA) were used to assess the expression of 93 genes selected based on their selectivity and sensitivity to important hepatic receptors known to be modulated by environmental chemicals; importance in human hepatocyte functionality; and hepatotoxicity. […]
`CCOP(=S)(OCC)SCSCC` was tested, and the outcome was “inactive”. `c1ccc(OP(Oc2ccccc2)Oc2ccccc2)cc1` was tested, and the outcome was “inactive”. `CC(Cl)(Cl)C(=O)O` was tested, and the outcome was “inactive”. For `CCCCN(CCCC)N=O`, the outcome was “inactive”. For `Cc1ccc([N+](=O)[O-])cc1C`, the outcome was “inactive”. With `ClC1=C(Cl)C2(Cl)C3C(Cl)C(Cl)CC3C1(Cl)C2(Cl)Cl` (stereo not given) the outcome was “inactive”. For `CCC1(c2ccccc2)C(=O)N=C(O)NC1=O` (stereo not given), the outcome was “inactive”. In the case of `CCNc1nc(Cl)nc(NC(C)(C)C)n1`, the outcome is reported as “inactive”. In the case of `CCOc1ccc(C(C)(C)COCc2cccc(Oc3ccccc3)c2)cc1`, the outcome is reported as “inactive”. In the case of `Cc1cccc(N)c1`, the outcome is reported as “inactive”. With `O=[N+]([O-])c1ccc(Cl)c(Cl)c1` the outcome was “inactive”. `CCC(C)(C)c1ccc(O)cc1` was tested, and the outcome was “inactive”. `CCCCN(CCCC)SN(C)C(=O)Oc1cccc2c1OC(C)(C)C2` was tested, and the outcome was “inactive”. In the case of `OCC1CO1` (stereo not given), the outcome is reported as “inactive”. For `ClC(Cl)(Cl)c1ccccc1`, the outcome was “inactive”. For `Nc1cc2c3c(c1)C(c1ccccc1)=N[C@@H](NC(=O)c1cccnc1)C(=O)N3CC2`, the outcome was “inactive”. In the case of `COCCOCCO`, the outcome is reported as “inactive”. For `CCCCCCCc1ccc(O)cc1`, the outcome was “inactive”. With `CCCN(CCC)c1c([N+](=O)[O-])cc(C(C)C)cc1[N+](=O)[O-]` the outcome was “inactive”. `CC(C)(C)c1ccc(O)cc1` was tested, and the outcome was “inactive”. `Cc1ccc(O)cc1C` was tested, and the outcome was “inactive”. `O=P(Oc1ccccc1)(Oc1ccccc1)Oc1ccccc1` was tested, and the outcome was “inactive”. For `O=C(O)C(Cl)Cl`, the outcome was “inactive”. In the case of `O=[N+]([O-])c1ccccc1`, the outcome is reported as “inactive”. With `CSC(C)(C)C=NO` the outcome was “inactive”. In the case of `O=P1(N(CCCl)CCCl)NCCCO1` (stereo not given), the outcome is reported as “inactive”. In the case of `ClC(Cl)c1ccccc1`, the outcome is reported as “inactive”. With `c1nc[nH]n1` the outcome was “inactive”. In the case of `CCN(CC)c1ccccc1`, the outcome is reported as “inactive”. In the case of `Nc1ccc(Cl)cc1`, the outcome is reported as “inactive”. `O=C(O)C1C(C(=O)O)C2(Cl)C(Cl)=C(Cl)C1(Cl)C2(Cl)Cl` (stereo not given) was tested, and the outcome was “inactive”. With `CC(Cc1ccc(OCC(=O)O)cc1)NCC(O)c1csc(C(F)(F)F)n1` (stereo not given) the outcome was “inactive”. With `c1ccc2c(c1)Nc1ccccc1S2` the outcome was “inactive”. `CCCCc1ccccc1` was tested, and the outcome was “inactive”. For `c1cc2c3c(cccc3c1)CC2`, the outcome was “inactive”. In the case of `Cc1ccc(N)cc1N`, the outcome is reported as “inactive”. With `CN(C)C(=O)Cl` the outcome was “inactive”. For `CCOC(=O)c1ccccc1C(=O)OCC`, the outcome was “inactive”. With `CC(C)(C)OOC(C)(C)C` the outcome was “inactive”. In the case of `CCOS(=O)(=O)OCC`, the outcome is reported as “inactive”.
